Assay results taken from PubChem BioAssay.
Results filed as inconclusive are left out. The source made the active and inactive calls.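 Rule for the calls, unless noted: active = binding below the plate cutoff, the plate median minus 3 SD, with a reading above zero; inconclusive = below the plate cutoff but reading exactly zero; inactive = the rest.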

How the values were obtained:
[1] = rapamycin-like changes in RPL19A-GFP expression – cell-based, S. cerevisiae, multiplex flow cytometry, primary screen (AID 1862; in the data active = percent of DMSO control GFP below about 86%;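 note: lower values mimic rapamycin by blocking the RPL19A rise seen in DMSO cells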); conditions: S. cerevisiae RPL19A-GFP strain, flow cytometry fluorescence, 3 h; at 10 µM; stronger effect = lower value
[2] = TOR pathway GLN3 branch reporter MEP2-GFP changes – S. cerevisiae, multiplex flow cytometry, primary screen (AID 1867;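 active = GFP response, as percent of the DMSO control, above the screen-wide mean plus 3 SD, about 139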;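 note: median GFP channel fluorescence of barcode-gated MEP2-GFP cells measured by flow cytometry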); conditions: S. cerevisiae MEP2-GFP strain, 3 h, at 10 µM, stronger effect = higher value, 100% means same as DMSO wells
[3] = TOR pathway RTG branch CIT2 reporter changes – S. cerevisiae, GFP fusion, multiplex flow cytometry, primary screen (AID 1870;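 active = percent response above a set limit, the screen-wide mean plus 3 SD, cut at about 130% in these data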;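 note: barcoded CIT2-GFP strain pooled with four other GFP strains with rapamycin as positive control; median GFP fluorescence per well over plate mean of DMSO wells so 100% = DMSO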); conditions: S. cerevisiae CIT2-GFP expression, 3 h, at 10 µM, stronger effect = higher value
[4] = TOR pathway LAP4-GFP level changes – S. cerevisiae, multiplex flow cytometry, primary screen (AID 1873;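 active = GFP signal, as percent of the solvent control, above the screen mean plus 3 SD, about 149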); conditions: S. cerevisiae LAP4-GFP expression, 3 h, at 10 µM, stronger effect = higher value
[5] = yeast AGP1-GFP level changes, GLN3 branch – cell-based, multiplex flow cytometry, S. cerevisiae, primary screen (AID 1887;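 active = GFP signal above the screen-wide mean plus 3 SD, that is over about 124.5% of the solvent control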;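 note: AGP1-GFP fusion strain of S. cerevisiae within a five-strain barcoded multiplex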); conditions: 3 h, at 10 µM, stronger effect = higher value
[6] = reduced mouse 2C T cell binding to pMHC/ICAM-1 vesicles – MLPCN validation set, flow cytometry, LFA-1/ICAM-1 modulator project, pilot screen (AID 2523;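 active = response below a set limit, under 55% cells CD8-positive and vesicle-bound, and CD8 cells' 90th-percentile brightness under 279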;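 for vesicle binding response: mean PE anti-B7-1 fluorescence of CD8+ cells relative to row control; 100% = QL9-loaded vesicles with DMSO vehicle in the same plate row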); conditions: 2C mouse CD8+ T cells, at 7 µM, stronger effect = lower value; double positive events: measured here: CD8+/vesicle+ event percentage
[7] = target: Integrin beta-1 (Homo sapiens) + Integrin alpha-4 (Homo sapiens) (UniProt P13612+P05556); experiment: alpha4beta1 integrin LIBS antibody binding reduction – U937 cells, HUTS-21 mAb, flow cytometry, validation set, VLA-4 allosteric modulator project, pilot screen (AID 2674;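 active = inhibition above 50%, about 3 SD of the validation set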;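 note: antibody binding induced by the VLA-4 ligand LDV present at three times its Kd; 0% = LDV ligand with antibody and no compound and 100% = antibody without LDV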); conditions: HUTS-21 LIBS mAb binding, at 6.7 µM, stronger effect = higher value, binding induced by LDV ligand
Sequence of Integrin beta-1 (Homo sapiens) + Integrin alpha-4 (Homo sapiens) (P05556 whole entry, looked up): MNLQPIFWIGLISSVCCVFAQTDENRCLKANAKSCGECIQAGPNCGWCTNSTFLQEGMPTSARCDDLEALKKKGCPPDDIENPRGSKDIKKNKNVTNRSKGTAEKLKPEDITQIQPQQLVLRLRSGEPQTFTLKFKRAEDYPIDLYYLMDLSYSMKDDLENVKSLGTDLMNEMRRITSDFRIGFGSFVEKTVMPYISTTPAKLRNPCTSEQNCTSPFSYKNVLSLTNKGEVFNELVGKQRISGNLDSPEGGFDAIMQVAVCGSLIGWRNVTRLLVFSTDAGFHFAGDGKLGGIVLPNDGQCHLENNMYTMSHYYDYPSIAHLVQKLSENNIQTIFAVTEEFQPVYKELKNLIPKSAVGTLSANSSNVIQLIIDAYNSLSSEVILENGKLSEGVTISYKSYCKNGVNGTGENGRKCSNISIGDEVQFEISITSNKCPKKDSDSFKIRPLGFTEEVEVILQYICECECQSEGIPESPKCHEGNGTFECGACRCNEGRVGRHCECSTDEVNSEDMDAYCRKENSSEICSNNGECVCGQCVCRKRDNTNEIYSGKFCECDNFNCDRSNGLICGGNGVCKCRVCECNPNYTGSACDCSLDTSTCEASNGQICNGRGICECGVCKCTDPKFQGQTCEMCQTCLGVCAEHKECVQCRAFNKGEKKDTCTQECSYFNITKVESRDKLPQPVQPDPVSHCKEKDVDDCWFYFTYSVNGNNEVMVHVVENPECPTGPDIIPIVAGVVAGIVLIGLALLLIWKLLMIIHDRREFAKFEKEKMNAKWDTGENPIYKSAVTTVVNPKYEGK
Sequence of Integrin beta-1 (Homo sapiens) + Integrin alpha-4 (Homo sapiens) (P13612 whole entry, looked up): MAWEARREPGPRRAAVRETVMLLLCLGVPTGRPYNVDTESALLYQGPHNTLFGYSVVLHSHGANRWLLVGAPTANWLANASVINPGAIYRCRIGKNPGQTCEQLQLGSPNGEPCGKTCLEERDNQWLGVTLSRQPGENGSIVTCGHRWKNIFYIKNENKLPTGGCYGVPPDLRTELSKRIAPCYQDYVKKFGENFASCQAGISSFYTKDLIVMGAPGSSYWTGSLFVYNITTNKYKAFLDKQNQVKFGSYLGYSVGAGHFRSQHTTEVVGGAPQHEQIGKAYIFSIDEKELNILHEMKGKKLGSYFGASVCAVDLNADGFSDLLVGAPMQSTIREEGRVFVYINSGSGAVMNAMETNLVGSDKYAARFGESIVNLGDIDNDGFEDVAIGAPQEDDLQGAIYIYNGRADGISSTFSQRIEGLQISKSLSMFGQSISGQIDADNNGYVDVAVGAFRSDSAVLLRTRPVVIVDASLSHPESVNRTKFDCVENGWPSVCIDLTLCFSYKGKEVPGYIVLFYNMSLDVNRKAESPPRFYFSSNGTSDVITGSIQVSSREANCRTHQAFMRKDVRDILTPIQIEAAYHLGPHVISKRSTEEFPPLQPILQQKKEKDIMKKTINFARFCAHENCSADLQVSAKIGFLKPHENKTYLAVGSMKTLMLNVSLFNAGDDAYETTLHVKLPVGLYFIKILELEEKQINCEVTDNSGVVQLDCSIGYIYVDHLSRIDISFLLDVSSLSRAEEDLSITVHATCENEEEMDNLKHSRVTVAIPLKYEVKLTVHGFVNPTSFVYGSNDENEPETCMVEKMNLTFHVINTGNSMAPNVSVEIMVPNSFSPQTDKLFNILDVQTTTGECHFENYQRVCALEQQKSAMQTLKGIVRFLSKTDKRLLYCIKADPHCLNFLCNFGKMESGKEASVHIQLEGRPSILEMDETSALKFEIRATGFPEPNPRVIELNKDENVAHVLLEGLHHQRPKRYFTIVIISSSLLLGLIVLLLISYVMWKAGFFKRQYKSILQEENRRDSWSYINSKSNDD

[8] = calorie-restriction mimetic ROS inhibitors, yeast – validation compound set, pilot screen (AID 2706;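 active = superoxide response below 65% of plate, a cut near 3 SD across the whole screen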;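 note: yeast exposed to compound for one week at 30 degrees C before staining; 100% = mean of all compound wells on the same plate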); conditions: S. cerevisiae aging, superoxide DHE fluorescence; at 10 µM; stronger effect = lower value
[9] = target: Beta-adrenergic receptor kinase 1 (Homo sapiens) (UniProt P25098); experiment: GRK2 binders displacing RNA aptamer, biochemical, validation, human GRK2, bead flow cytometry (AID 488806;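 active = aptamer binding inhibition above 30%, about 3 SD of noise from non-fluorescent compounds; inactive = inhibition at or below 30%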); conditions: bead-bound GRK2, FAM-aptamer displacement, at 10 µM, stronger effect = higher value
Sequence of Beta-adrenergic receptor kinase 1 (Homo sapiens) (P25098 whole entry, looked up): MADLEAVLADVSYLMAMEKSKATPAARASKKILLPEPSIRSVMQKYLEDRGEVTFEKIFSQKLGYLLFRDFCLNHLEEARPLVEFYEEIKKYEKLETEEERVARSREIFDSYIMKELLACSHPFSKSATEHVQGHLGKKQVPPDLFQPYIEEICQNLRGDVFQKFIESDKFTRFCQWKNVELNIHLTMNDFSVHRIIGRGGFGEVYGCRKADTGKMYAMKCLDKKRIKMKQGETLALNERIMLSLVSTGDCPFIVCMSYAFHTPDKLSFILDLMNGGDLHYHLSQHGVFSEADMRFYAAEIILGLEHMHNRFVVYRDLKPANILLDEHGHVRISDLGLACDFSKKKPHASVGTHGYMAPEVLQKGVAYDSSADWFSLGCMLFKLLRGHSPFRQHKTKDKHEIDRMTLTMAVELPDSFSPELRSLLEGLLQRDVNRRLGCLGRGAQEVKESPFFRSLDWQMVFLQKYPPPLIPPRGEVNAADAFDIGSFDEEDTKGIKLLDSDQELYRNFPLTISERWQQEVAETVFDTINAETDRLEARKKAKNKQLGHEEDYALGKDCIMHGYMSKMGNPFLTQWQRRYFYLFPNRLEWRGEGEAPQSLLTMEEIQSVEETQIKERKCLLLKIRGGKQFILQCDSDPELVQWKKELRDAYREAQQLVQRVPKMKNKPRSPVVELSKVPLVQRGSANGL

[10] = target: Beta-2 adrenergic receptor (Homo sapiens) (UniProt P07550); experiment: agonist-induced loss of surface beta2AR – cell-based, FAP fluorogen, flow cytometry, validation set, pilot screen (AID 504459;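 active = percent response above 42, roughly 3 SD of non-fluorescent test compounds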;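 note: agonist-driven loss of surface beta2AR via internalization measured by FAP dye flow cytometry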); conditions: Am2.2-beta2AR cells, at 10 µM, stronger effect = higher value
Sequence of Beta-2 adrenergic receptor (Homo sapiens) (P07550 whole entry, looked up): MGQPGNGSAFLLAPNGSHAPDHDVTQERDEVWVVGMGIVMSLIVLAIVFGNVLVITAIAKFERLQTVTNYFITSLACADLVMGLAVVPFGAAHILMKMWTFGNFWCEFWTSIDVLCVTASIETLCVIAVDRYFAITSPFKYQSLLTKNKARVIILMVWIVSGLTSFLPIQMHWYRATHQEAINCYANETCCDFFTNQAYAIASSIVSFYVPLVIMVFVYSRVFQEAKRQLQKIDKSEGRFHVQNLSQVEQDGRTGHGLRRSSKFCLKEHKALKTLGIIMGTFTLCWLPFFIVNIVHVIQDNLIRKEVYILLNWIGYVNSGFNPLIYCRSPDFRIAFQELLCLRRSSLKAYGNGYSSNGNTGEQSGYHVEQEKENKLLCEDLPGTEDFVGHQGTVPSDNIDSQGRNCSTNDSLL

[11] = target: AP-2 complex subunit beta (Homo sapiens) (UniProt P63010); experiment: beta-arrestin/AP2 interaction blockers – biochemical, validation set, GST-AP2 beads, flow cytometry, pilot screen (AID 504541;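 active = inhibition above 54%, about 3 SD of non-fluorescent compounds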;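 note: AP2 carries R879A mutation and is captured from E. coli lysate; bead-bound FITC arrestin peptide fluorescence measuring arrestin peptide binding to AP2; 0% = DMSO wells and 100% = excess unlabeled arrestin peptide control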); conditions: FITC arrestin peptide, at 10 µM, stronger effect = higher value, AP2 beta2 appendage fragment, R879A mutant
Sequence of AP-2 complex subunit beta (Homo sapiens) (P63010 whole entry, looked up, the tested form may be a part, one chain of several): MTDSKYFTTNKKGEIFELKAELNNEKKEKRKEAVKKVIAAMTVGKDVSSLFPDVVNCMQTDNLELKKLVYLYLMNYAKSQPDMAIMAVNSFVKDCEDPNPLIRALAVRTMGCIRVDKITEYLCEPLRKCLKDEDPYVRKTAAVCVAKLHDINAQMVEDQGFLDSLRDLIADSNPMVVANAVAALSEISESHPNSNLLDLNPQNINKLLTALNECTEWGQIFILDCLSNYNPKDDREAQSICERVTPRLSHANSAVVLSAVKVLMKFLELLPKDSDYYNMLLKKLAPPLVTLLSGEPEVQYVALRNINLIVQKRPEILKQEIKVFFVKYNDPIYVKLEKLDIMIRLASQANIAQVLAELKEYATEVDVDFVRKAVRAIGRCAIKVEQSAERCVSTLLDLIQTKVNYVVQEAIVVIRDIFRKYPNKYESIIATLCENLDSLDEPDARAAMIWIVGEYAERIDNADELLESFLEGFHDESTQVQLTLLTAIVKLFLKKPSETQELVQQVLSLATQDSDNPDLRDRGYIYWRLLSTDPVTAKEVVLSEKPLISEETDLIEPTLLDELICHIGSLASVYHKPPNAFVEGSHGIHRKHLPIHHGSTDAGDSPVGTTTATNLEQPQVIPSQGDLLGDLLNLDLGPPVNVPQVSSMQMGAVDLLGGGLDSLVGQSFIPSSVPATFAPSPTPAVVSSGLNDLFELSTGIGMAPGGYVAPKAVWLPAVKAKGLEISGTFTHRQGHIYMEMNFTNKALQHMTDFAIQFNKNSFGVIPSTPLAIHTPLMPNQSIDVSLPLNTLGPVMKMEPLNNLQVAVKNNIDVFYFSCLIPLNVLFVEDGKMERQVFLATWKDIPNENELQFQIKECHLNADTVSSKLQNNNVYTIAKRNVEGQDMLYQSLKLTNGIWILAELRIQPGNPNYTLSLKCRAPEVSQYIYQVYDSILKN

[12] = cytosolic pH regulators acting via V-ATPase – S. cerevisiae, pHLuorin, HTS validation (AID 504600; in the data active = response above about 15%;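 note: plate controls were DMSO for no effect and reference compound for full effect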); conditions: V-ATPase proton transport, at 10 µM, stronger effect = higher value
[13] = system: anti-desmoglein-3 scFv antibody binding to human DSG3; experiment: blockers of pathogenic pemphigus antibody–desmoglein-3 binding – biochemical, validation compound set, bead-based, flow cytometry, pilot screen (AID 588368); conditions: Protein G beads, DSG3-Fc, scFv-GFP binding, at 10 µM, stronger effect = lower value;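 note: signal is the median channel fluorescence of bead-bound GFP antibody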
[14] = Nile Red efflux blockade in pump-expressing yeast – validation compound set, multiplex, phenotypic, pilot screen (AID 588506;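 active = efflux inhibition above 0.42, the validation set average plus 4 SD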;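 note: Nile Red retained in cells so higher fluorescence means more efflux inhibition; 0 = negative control wells and 1 = enniatin B 25 µM full block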); conditions: S. cerevisiae pump-expressing triplex, Nile Red efflux flow cytometry; at 10 µM; stronger effect = higher value; the pumps come from Candida albicans
[15] = target: ATP-binding cassette sub-family B member 6 (Homo sapiens) (UniProt Q9NP58); experiment: blockers of ABCB6-driven porphyrin uptake – K562-ABCB6 cells, flow cytometry, validation set, pilot screen (AID 588550;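 active = inhibition above the screen-wide mean plus 3 SD, about 51%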;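 note: 0% = DMSO wells and 100% = benzethonium chloride 70 µM positive control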); conditions: K562-ABCB6 porphyrin accumulation, 1 h, at 10 µM, stronger effect = higher value
Sequence of ATP-binding cassette sub-family B member 6 (Homo sapiens) (Q9NP58 whole entry, looked up): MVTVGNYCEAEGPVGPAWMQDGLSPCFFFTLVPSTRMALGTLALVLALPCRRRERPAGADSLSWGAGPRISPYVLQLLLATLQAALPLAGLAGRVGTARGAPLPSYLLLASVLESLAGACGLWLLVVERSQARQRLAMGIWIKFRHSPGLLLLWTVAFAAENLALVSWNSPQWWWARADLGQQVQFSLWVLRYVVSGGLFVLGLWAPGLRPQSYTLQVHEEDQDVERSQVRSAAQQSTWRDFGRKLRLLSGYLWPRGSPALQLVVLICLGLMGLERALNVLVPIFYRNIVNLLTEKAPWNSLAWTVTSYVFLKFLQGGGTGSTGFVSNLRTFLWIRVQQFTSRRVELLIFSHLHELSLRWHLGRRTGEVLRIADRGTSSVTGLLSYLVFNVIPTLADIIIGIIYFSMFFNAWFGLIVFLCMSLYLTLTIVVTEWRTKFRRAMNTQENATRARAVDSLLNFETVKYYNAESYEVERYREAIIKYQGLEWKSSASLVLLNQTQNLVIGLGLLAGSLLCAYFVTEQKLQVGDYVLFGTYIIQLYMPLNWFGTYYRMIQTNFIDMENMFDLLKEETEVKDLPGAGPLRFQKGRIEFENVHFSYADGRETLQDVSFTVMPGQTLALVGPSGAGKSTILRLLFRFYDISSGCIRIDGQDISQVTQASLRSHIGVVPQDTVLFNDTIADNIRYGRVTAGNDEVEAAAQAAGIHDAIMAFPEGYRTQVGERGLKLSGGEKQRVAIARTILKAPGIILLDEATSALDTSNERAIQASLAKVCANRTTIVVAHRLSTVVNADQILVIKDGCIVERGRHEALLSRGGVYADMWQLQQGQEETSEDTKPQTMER

[16] = AML differentiation inducers, ER-HoxA9 marrow cells – cell-based, GFP/MAC1 double positive, flow cytometry, validation set, primary screen (AID 588685;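 active = differentiation response of at least 50%, scaled between solvent and reference control, from cells with both markers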;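 note: compound exposure lasts four days before antibody staining and flow analysis; 0% = DMSO wells and 100% = 5 µM fulvestrant positive control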); conditions: stronger effect = higher value, normalized: vehicle 0, fulvestrant 100

Row | Compound | percent of DMSO control GFP [1] | GFP response vs DMSO [2] | percent response of DMSO control [3] | GFP response vs DMSO [4] | GFP response, % of DMSO [5] | double positive events [6] | vesicle binding response [6] | inhibition [7] | superoxide response (% of plate) [8] | aptamer binding inhibition [9] | response [10] | inhibition [11] | response [12] | binding (% of control) [13] | efflux inhibition (fraction of control) [14] | inhibition [15] | differentiation response [16]
1 | CN1CCCN(C(c2ccccc2)c2ccc(Cl)cc2)CC1 (stereo unspecified) | 97.1% (inactive) | 102% (inactive) | 103% (inactive) | 123% (inactive) | 120% (inactive) | 54.6% | 171% (inactive) | 39.8% (inactive) | 107% (inactive) | -14% (inactive) | 29.3% (inactive) | -13.9% (inactive) | -5.79% (inactive) | 107% (inactive) | 0.04 (inactive) | 2% (inactive) | -7.94% (inactive)
2 | COc1ccc([C@H]2[C@H](C(=O)OC(C)(C)C)N3N=Cc4ccccc4C3C23C(=O)c2ccccc2C3=O)cc1OC (stereo partly specified) | 99.1% (inactive) | 106% (inactive) | 97.7% (inactive) | 97.4% (inactive) | 89.1% (inactive) | 49.9% | 39.2% (active) | -45.5% (inactive) | 103% (inactive) | -1% (inactive) | 35.3% (inactive) | 61.9% (active) | -3.19% (inactive) | 96.8% (inactive) | -0.06 (inactive) | -27% (inactive) | -13.6% (inactive)
3 | CCCCC(=O)O[C@H]1CC[C@H]2[C@@H]3CCc4cc(O)ccc4[C@H]3CC[C@]12C | 100% (inactive) | 105% (inactive) | 109% (inactive) | 125% (inactive) | 116% (inactive) | 62.5% | 210% (inactive) | 29.5% (inactive) | 93.8% (inactive) | -4% (inactive) | 52.1% (active) | 30.7% (inactive) | -0.48% (inactive) | 106% (inactive) | -0.17 (inactive) | -1% (inactive) | -6.96% (inactive)
4 | COc1ccc(C2C3=C(OC(C)=O)c4ccccc4C3=Nc3c2c(=O)n(C)c(=O)n3C)cc1 (stereo unspecified) | 105% (inactive) | 94.6% (inactive) | 106% (inactive) | 105% (inactive) | 103% (inactive) | 58.8% | 127% (inactive) | 1.59% (inactive) | 98.4% (inactive) | -1% (inactive) | -14.8% (inactive) | 0.59% (inactive) | -2.42% (inactive) | 102% (inactive) | -0.02 (inactive) | 4% (inactive) | -11.9% (inactive)
5 | COc1cccc(CC2CC(=O)N(c3ccc4c(C)cc(=O)oc4c3)C2=O)c1 (stereo unspecified) | 99.5% (inactive) | 106% (inactive) | 87.2% (inactive) | 132% (inactive) | 97.1% (inactive) | 61% | 238% (inactive) | -0.43% (inactive) | 93.9% (inactive) | 2% (inactive) | 5.39% (inactive) | -2.24% (inactive) | 8.95% (inactive) | 98.9% (inactive) | -0.06 (inactive) | 4% (inactive) | 39.2% (inactive)
6 | COc1cccc(CC(=O)NCC2COc3ccccc3O2)c1OC (stereo unspecified) | 103% (inactive) | 105% (inactive) | 101% (inactive) | 102% (inactive) | 106% (inactive) | 60.9% | 230% (inactive) | 6.95% (inactive) | 92.8% (inactive) | 2% (inactive) | 3.04% (inactive) | -3.19% (inactive) | -3.58% (inactive) | 103% (inactive) | -0.1 (inactive) | 63% (active) | -6.03% (inactive)
7 | CC(C)(C)C(=O)NC(=S)NNC(=O)c1ccncc1 | 98.2% (inactive) | 104% (inactive) | 101% (inactive) | 127% (inactive) | 109% (inactive) | 57.3% | 185% (inactive) | -7.08% (inactive) | 88.6% (inactive) | -5% (inactive) | -25% (inactive) | -3.36% (inactive) | 2.56% (inactive) | 105% (inactive) | -0.04 (inactive) | -5% (inactive) | -7.94% (inactive)
8 | CCOC(=O)C1=C(C)NC(C)=C(C(=O)OC)C1c1cccc(Cl)c1Cl (stereo unspecified) | 88.4% (inactive) | 125% (inactive) | 104% (inactive) | 79.2% (inactive) | 80.3% (inactive) | 65.9% | 193% (inactive) | 5.49% (inactive) | 121% (inactive) | 6% (inactive) | -8.07% (inactive) | -0.86% (inactive) | -0.17% (inactive) | 106% (inactive) | -0.28 (inactive) | 9% (inactive) | 0% (inactive)
9 | CNc1c2c(nn1C)CCCC2 | 104% (inactive) | 97.7% (inactive) | 106% (inactive) | 97% (inactive) | 106% (inactive) | 62.2% | 126% (inactive) | 1.59% (inactive) | 115% (inactive) | 5% (inactive) | 1.87% (inactive) | -17.3% (inactive) | -7.05% (inactive) | 101% (inactive) | -0.19 (inactive) | -3% (inactive) | -3.11% (inactive)
10 | O=C(COc1cc(O)c2c(=O)c3ccccc3oc2c1)OCc1ccccc1 | 101% (inactive) | 104% (inactive) | 109% (inactive) | 85.5% (inactive) | 97.6% (inactive) | 61% | 152% (inactive) | -3.57% (inactive) | 101% (inactive) | -2% (inactive) | -4.65% (inactive) | -5.28% (inactive) | 4.03% (inactive) | 93.3% (inactive) | -0.01 (inactive) | 0% (inactive) | 12.9% (inactive)
11 | COc1ccc(CN2CCCC(C(=O)c3ccc(Cl)cc3)C2)cc1Cn1cccn1 (stereo unspecified) | 104% (inactive) | 105% (inactive) | 99.7% (inactive) | 95.9% (inactive) | 100% (inactive) | 61.3% | 182% (inactive) | -9.13% (inactive) | 79.4% (inactive) | -4% (inactive) | 30.8% (inactive) | -0.55% (inactive) | 1.1% (inactive) | 98.5% (inactive) | 0.05 (inactive) | 12% (inactive) | -3.11% (inactive)
12 | Nc1ccc(S(=O)(=O)NC(=O)c2ccccc2)cc1 | 100% (inactive) | 103% (inactive) | 96.6% (inactive) | 99.9% (inactive) | 100% (inactive) | 57.6% | 30.6% (inactive) | -6.68% (inactive) | 110% (inactive) | 1% (inactive) | -5.78% (inactive) | -15.4% (inactive) | 5.4% (inactive) | 99.3% (inactive) | -0.07 (inactive) | 11% (inactive) | 1.22% (inactive)
13 | Cc1cc(=O)c2c(O)c(O)ccc2o1 | 102% (inactive) | 107% (inactive) | 98.9% (inactive) | 90.7% (inactive) | 101% (inactive) | 60.3% | 30% (inactive) | -7.72% (inactive) | 105% (inactive) | -4% (inactive) | 5.76% (inactive) | -12.7% (inactive) | -0.09% (inactive) | 98.5% (inactive) | -0.07 (inactive) | 7% (inactive) | 9.04% (inactive)
14 | FC(F)(F)c1ccc(-c2noc(CN3CCCN(C4CCCCC4)CC3)n2)cc1 | 100% (inactive) | 105% (inactive) | 101% (inactive) | 93.3% (inactive) | 101% (inactive) | 62.5% | 5350% (inactive) | -7.72% (inactive) | 89.3% (inactive) | -12% (inactive) | -4.45% (inactive) | -10.2% (inactive) | 3.31% (inactive) | 103% (inactive) | -0.14 (inactive) | -11% (inactive) | 33.5% (inactive)
15 | O=C1OC(Nc2ccc3c(c2)OCO3)c2ccccc21 (stereo unspecified) | 99.4% (inactive) | 105% (inactive) | 93.1% (inactive) | 114% (inactive) | 97.3% (inactive) | 63.1% | 185% (inactive) | -22.2% (inactive) | 99.6% (inactive) | 3% (inactive) | 10.6% (inactive) | -3.85% (inactive) | 0.82% (inactive) | 100% (inactive) | 0.02 (inactive) | -1% (inactive) | 21.8% (inactive)
16 | COc1ccc(CCN(C)CCCC(C#N)(c2cc(OC)c(OC)c(OC)c2)C(C)C)cc1OC (stereo unspecified) | 100% (inactive) | 99.3% (inactive) | 111% (inactive) | 82.8% (inactive) | 98.6% (inactive) | 57.7% | 239% (inactive) | 11% (inactive) | 86% (inactive) | 1% (inactive) | -12.7% (inactive) | -7.98% (inactive) | 0.22% (inactive) | 99.8% (inactive) | -0.01 (inactive) | 9% (inactive) | 3.18% (inactive)
17 | C[C@@H]1CCC[C@H](C)N1NC(=O)c1ccc(Cl)c(S(N)(=O)=O)c1 | 105% (inactive) | 106% (inactive) | 107% (inactive) | 110% (inactive) | 113% (inactive) | 61.3% | 165% (inactive) | 4.27% (inactive) | 91.8% (inactive) | -2% (inactive) | 6.03% (inactive) | 2.8% (inactive) | 1.78% (inactive) | 105% (inactive) | 0.5 (active) | -5% (inactive) | -8.96% (inactive)
18 | COc1ccc2cc([C@H](C)C(=O)O)ccc2c1 | 103% (inactive) | 93% (inactive) | 99.6% (inactive) | 77.7% (inactive) | 91.7% (inactive) | 70.5% | 222% (inactive) | 2.3% (inactive) | 91% (inactive) | 5% (inactive) | 15.2% (inactive) | -13.8% (inactive) | -6.97% (inactive) | 99.3% (inactive) | 0.08 (inactive) | 6% (inactive) | -12% (inactive)
